These results are taken from PubChem BioAssay.

The nature of assay [1]: E. coli DRC41 culture turbidity changes, primary screen, E. coli filamentation inducer project, strain DRC41, OD650, 48 h (AID 1152).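 Also: E. coli MC1000 strain DRC41 lacking acrAB efflux pump and sulA.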 The following applies: E. coli DRC41 (acrAB sulA), higher = more signal, called active from +8 up or from −8 down.
Assay [2] is described as follows: small-molecule binders of probe aLefty1, primary screen, biochemical, small-molecule microarray, 635/667 nm fluorescence (AID 1153).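 Also: score merges spot fluorescence with signal-to-noise ratio from the scanned slide images.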 As to conditions: higher = more signal.
The nature of assay [3]: PSAC antagonists in infected red cells, primary screen, cell-based, P. falciparum Indochina, OD700, 1 h (AID 1154). As to conditions: P. falciparum Indochina infected RBC osmotic lysis, higher = more signal, called active from +8 up or from −8 down.
A short description of assay [4]: PSAC antagonists in infected red cells, primary screen, cell-based, P. falciparum Indochina, OD700, 2 h (AID 1155).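 Also: lysis reports solute entry through the parasite surface anion channel PSAC; channel blockers reduce lysis of infected cells.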 The following applies: P. falciparum Indochina infected erythrocytes, osmotic lysis OD700; higher = more signal, called active from +8 up or from −8 down.
Assay [5] can be described thus: osmotic lysis modulators in infected erythrocytes, primary screen, PSAC antagonist project, cell-based, P. falciparum Indochina, OD700, 3 h (AID 1156). The following applies: higher = more signal, called active from +8 up or from −8 down.
A short description of assay [6]: PSAC antagonists in infected red cells, primary screen, cell-based, P. falciparum Indochina, OD700, 18 h (AID 1157). The following applies: P. falciparum Indochina infected erythrocytes, osmotic lysis OD700, 18 h; higher = more signal, called active from +8 up or from −8 down.
Assay [7] is described as follows: modulators of S6 phosphorylation in cells, primary screen, cell-based, A549, cytoblot, luminescence, serum-stimulated (AID 1158).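 Also: serum-stimulated A549 lung adenocarcinoma cells; signal is phosphorylated S6 detected by cytoblot immunostaining with HRP secondary.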 The following applies: A549 phospho-S6 cytoblot, 5 h, higher = more signal.
Assay [8] addresses NADPH oxidase 2 (Homo sapiens) (UniProt P04839). Description: NOX2-dependent H2O2 signal modulators, primary screen, NOX inhibitor project, cell-based, HEK293-NOX2, PMA-stimulated, Amplex Red fluorescence (AID 1159). Also: test concentration not given here. As to conditions: 45 min, higher = more signal, called active from +8 up or from −8 down.
The target in assay [9] is NADPH oxidase 4 (Homo sapiens) (UniProt Q9NPH5). Description: NOX4-dependent H2O2 signal modulators, primary screen, NOX inhibitor project, cell-based, HEK293-NOX4, tetracycline-induced, Amplex Red fluorescence (AID 1160). The following applies: 45 min, higher = more signal, called active from +8 up or from −8 down.
Sequence of NADPH oxidase 4 (Homo sapiens) (Q9NPH5 whole entry, looked up): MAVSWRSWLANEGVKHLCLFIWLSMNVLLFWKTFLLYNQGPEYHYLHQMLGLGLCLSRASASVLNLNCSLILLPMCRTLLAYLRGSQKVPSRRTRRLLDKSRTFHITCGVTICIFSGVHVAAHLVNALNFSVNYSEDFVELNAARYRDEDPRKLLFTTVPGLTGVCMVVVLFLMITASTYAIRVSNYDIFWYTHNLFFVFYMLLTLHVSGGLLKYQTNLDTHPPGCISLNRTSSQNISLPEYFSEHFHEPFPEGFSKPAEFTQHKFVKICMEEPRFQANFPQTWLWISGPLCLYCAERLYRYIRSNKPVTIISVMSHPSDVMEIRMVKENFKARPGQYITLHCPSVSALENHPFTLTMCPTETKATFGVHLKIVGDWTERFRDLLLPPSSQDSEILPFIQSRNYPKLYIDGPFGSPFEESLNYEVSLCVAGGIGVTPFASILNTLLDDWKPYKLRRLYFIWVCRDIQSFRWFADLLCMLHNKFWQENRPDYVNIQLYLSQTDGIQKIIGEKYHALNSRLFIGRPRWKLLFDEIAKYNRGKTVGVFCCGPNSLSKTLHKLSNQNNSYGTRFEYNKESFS
For assay [10], the target named is NADPH oxidase 5 (Homo sapiens) (UniProt Q96PH1). Description: NOX5-dependent H2O2 signal modulators, primary screen, NOX inhibitor project, cell-based, HEK293-NOX5, Amplex Red fluorescence (AID 1161). The following applies: HEK293-NOX5, ionomycin, 45 min, higher = more signal.
Sequence of NADPH oxidase 5 (Homo sapiens) (Q96PH1 whole entry, looked up): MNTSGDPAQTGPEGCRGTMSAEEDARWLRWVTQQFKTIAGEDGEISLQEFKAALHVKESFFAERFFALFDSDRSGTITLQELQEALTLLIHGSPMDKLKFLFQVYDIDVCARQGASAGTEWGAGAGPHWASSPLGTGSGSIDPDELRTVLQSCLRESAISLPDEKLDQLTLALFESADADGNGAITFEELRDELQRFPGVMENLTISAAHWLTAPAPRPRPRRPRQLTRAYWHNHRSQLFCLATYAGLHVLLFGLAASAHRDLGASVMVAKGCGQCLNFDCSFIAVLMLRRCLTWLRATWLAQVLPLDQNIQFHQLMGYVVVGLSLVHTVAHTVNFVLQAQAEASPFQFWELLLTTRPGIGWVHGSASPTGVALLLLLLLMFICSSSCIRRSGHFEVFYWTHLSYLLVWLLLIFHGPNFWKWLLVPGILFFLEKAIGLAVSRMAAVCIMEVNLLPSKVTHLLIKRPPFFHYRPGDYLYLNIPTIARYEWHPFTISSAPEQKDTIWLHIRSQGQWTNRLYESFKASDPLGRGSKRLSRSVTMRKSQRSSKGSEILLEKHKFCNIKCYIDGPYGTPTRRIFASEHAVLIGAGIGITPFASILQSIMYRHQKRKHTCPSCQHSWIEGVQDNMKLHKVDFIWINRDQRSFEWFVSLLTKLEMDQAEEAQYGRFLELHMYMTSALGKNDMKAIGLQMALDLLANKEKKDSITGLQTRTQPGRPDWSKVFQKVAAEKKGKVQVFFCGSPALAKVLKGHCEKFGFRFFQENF
A short description of assay [11]: A549 cell viability effects, profiling panel, calcein-AM fluorescence, 48 h, basal (AID 1162). Also: test concentration not given here. The following applies: higher = more signal.
The nature of assay [12]: adipocyte viability effects, profiling panel, cell-based, 3T3-L1 adipocytes, calcein-AM fluorescence, 48 h, basal (AID 1163). Also: test concentration not given here. The following applies: 3T3-L1 adipocytes viability, higher = more signal.
Assay [13] is described as follows: HepG2 cell viability effects, profiling panel, calcein-AM fluorescence, 48 h, basal (AID 1164). Also: test concentration not given here. As to conditions: higher = more signal.
Assay [14] is described as follows: MM1S cell viability effects, profiling panel, calcein-AM fluorescence, 48 h, basal (AID 1165).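 Also: viability of MM1S multiple myeloma cells under basal unstimulated conditions; test concentration not given here.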 The following applies: higher = more signal.
A short description of assay [15]: basal RPMI8226 viability, no added stimulus, profiling panel, cell-based, calcein-AM fluorescence, 48 h, PK04 Diversity Set (AID 1166).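 Also: cells grown under basal conditions without added stimulus; test concentration not given here.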 The following applies: RPMI8226 myeloma viability, higher = more signal.
The nature of assay [16]: basal HepG2 mitochondrial membrane potential changes, profiling panel, cell-based, JC-1 fluorescence, 24 h, 100 nL compound (AID 1167). Also: test concentration not given here. As to conditions: higher = more signal.
Assay [17] in a line: basal 3T3-L1 adipocyte mitochondrial potential changes, profiling panel, cell-based, JC-1 fluorescence, 3T3-L1 adipocytes, 24 h, 100 nL compound (AID 1168). Also: test concentration not given here. As to conditions: JC-1 mitochondrial fluorescence, higher = more signal, called active from +8 up or from −8 down.
A short description of assay [18]: basal RPMI8226 mitochondrial membrane potential changes, profiling panel, cell-based, JC-1 fluorescence, 24 h, 100 nL compound (AID 1169). Also: test concentration not given here. As to conditions: RPMI8226 myeloma, JC-1 mitochondrial potential fluorescence, higher = more signal.
The nature of assay [19]: basal MM1S mitochondrial membrane potential changes, profiling panel, cell-based, JC-1 fluorescence, 24 h, 100 nL compound (AID 1170). Also: test concentration not given here. As to conditions: higher = more signal.
Assay [20] can be described thus: A549 lung cancer cell viability effects, profiling panel, resazurin fluorescence, 24 h, PK04 Diversity Set (AID 1171). Also: test concentration not given here. The following applies: higher = more signal, called active from +8 up or from −8 down. For orientation: The colour change of resazurin is a common sign of viable cells or microbes.

Active and inactive are the calls of the source.

Sequence of NADPH oxidase 2 (Homo sapiens) (P04839 whole entry, looked up): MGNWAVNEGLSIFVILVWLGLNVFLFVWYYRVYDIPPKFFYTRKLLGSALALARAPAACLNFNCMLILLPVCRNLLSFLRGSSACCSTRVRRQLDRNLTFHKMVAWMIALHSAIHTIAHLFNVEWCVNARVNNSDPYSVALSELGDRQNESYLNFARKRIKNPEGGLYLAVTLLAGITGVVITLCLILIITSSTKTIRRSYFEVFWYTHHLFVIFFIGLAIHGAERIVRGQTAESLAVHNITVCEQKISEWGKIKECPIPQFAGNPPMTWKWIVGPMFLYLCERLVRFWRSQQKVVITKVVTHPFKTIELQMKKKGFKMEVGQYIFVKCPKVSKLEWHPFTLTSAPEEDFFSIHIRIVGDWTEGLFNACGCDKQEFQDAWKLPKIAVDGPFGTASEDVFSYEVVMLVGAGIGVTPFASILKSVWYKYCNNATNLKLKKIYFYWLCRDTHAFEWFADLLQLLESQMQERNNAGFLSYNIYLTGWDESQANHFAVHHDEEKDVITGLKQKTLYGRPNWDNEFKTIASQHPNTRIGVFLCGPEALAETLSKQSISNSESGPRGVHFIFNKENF

As for `CC(C)C[C@@H]1NC(=O)[C@@H]2C[C@H](C(=O)NCCCCCCNC(=O)CS)[C@H](c3cccc(OCCO)c3)N2C1=O`, the z-score in assay [1] is -1.05 (inactive); in assay [3], 7.13 (inactive); in [4], 1.57 (inactive); in assay [5], 1.01 (inactive); in [6], 0.792 (inactive); in assay [7], -0.485. The z-score was 1.56 (inactive) in assay [8]; 0.427 (inactive) in assay [9]; -0.196 in assay [10]; 0.028 in assay [11]; -0.0252 in [12]; 0.134 in assay [13]. In addition, the z-score was -0.505 in assay [14]; -0.587 in [15]; -0.946 in assay [16]; -0.185 (inactive) in [17]; -0.217 in assay [18]; -0.165 in assay [19]. The z-score in assay [20] was 0.457 (inactive). In assay [2], this molecule came in with a composite z-score of 0.196.
In the case of `NC(=O)NCC#Cc1ccc2c(c1)[C@]1(C(=O)N2)[C@H](c2ccc(OCCO)cc2)N2[C@H](c3ccccc3)[C@H](c3ccccc3)OC(=O)[C@H]2[C@@H]1C(=O)O`, the z-score in [1] is 0.53 (inactive); in assay [3], 2.54 (inactive); in assay [4] it was -0.7 (inactive); in assay [5], 0.623 (inactive); in [6], -1.3 (inactive); in assay [7], 1.61. Further, the z-score in assay [8] was 1.97 (inactive); in assay [9], 0.325 (inactive); in [10], -0.441; in assay [11] it was -0.295; in assay [12], 1.09; in assay [13], -0.21. Further, the z-score in assay [14] was -1.9; in [15], 0.111; in assay [16], -1.9; in [17] it was -0.469 (inactive); in assay [18] it was -0.278; in assay [19], -1.08. Further, the z-score in [20] was 0.253 (inactive). The same molecule came in with a composite z-score in [2] of -0.0536.
Consider `O=C1N(CCS(=O)(=O)c2ccccc2)c2ccccc2C[C@]12N=C(c1ccc(OCCCO)cc1)O[C@@H]2c1ccccc1`, for which the z-score in assay [1] is -0.499 (inactive); in assay [3], 26.3 (active); in assay [4], 18.6 (active); in [5], 1.85 (inactive); in [6], 2.95 (inactive); in assay [7], -0.18. In addition, the z-score in [8] was -0.304 (inactive); in assay [9] it was 0.615 (inactive); in assay [10] it was 0.627; in [11], -0.982; in assay [12], 0.0009; in assay [13], 0.207. In addition, the z-score in assay [14] was -0.967; in assay [15], -2.48; in assay [16] it was -0.484; in assay [17], 1.07 (inactive); in assay [18], -0.687; in assay [19], -0.242. Further, the z-score in assay [20] is -1.37 (inactive). The molecule also registered a composite z-score in assay [2] of 0.732.
On to `COc1ccc(CCNC(=O)[C@@H]2c3ccccc3C(=O)N(Cc3ccccc3OC)[C@H]2c2ccc(CO)cc2)cc1`, for which the z-score was -0.499 (inactive) in [1]; 3.02 (inactive) in assay [3]; 0.0323 (inactive) in assay [4]; 0.709 (inactive) in assay [5]; -0.0383 (inactive) in assay [6]; -0.0817 in assay [7]. For the same molecule, the z-score is -1.31 (inactive) in [8]; -0.213 (inactive) in assay [9]; -2.09 in [10]; 0.41 in [11]; -0.219 in [12]; -0.147 in assay [13]. Also, the z-score is -0.147 in assay [14]; 0.245 in [15]; 1.22 in [16]; -0.822 (inactive) in [17]; -0.167 in assay [18]; -0.42 in assay [19]. The z-score in assay [20] was 1.58 (inactive). The molecule also displayed a composite z-score in [2] of -0.0303.
Turning to `CCCCC(O)C1C=CC2C(=O)N(c3ccccc3)C(=O)C2N1Nc1ccc([N+](=O)[O-])cc1` (stereo not given), the z-score in assay [1] was 0.372 (inactive); in assay [3], 14.2 (active); in assay [4] it was 1.38 (inactive); in assay [5], 0.371 (inactive); in [6], -1.06 (inactive); in assay [7] it was 0.581. Also, the z-score in [8] is -1.08 (inactive); in [9] it was -1.65 (inactive); in assay [10], -0.302; in assay [11] it was 0.286; in [12], -0.229; in assay [13], 0.0784. The z-score in assay [14] is -0.72; in assay [15] it was -0.438; in [16], -0.573; in [17] it was -1.08 (inactive); in assay [18], -0.147; in assay [19] it was -0.745. Further, the z-score in assay [20] is 0.113 (inactive). This molecule showed a composite z-score in assay [2] of 0.683.
As for `C=C(C)[C@@H]1CC=C(C(O)C2C=CC3C(=O)N(c4ccccc4)C(=O)C3N2Nc2ccc([N+](=O)[O-])cc2)CC1` (stereo not given in full), the z-score is -1.58 (inactive) in assay [1]; 5.76 (inactive) in [3]; 1.9 (inactive) in [4]; 1.34 (inactive) in assay [5]; 1.79 (inactive) in [6]; -0.456 in assay [7]. Besides, the z-score in assay [8] was -0.962 (inactive); in assay [9] it was -2.07 (inactive); in assay [10] it was -2.96; in assay [11], 0.485; in assay [12], 0.153; in [13], 0.736. Besides, the z-score in [14] was -0.807; in assay [15] it was -0.493; in assay [16], -0.307; in assay [17] it was -2.47 (inactive); in assay [18], -0.507; in assay [19], 0.451. Moreover, in assay [20], the z-score is -0.963 (inactive). The molecule further came in with a composite z-score in assay [2] of 0.37.
As for `C[C@@H]1NC(=O)C([C@@H](C)OCc2ccccc2)NC(=O)[C@@]23C(=O)N[C@@H](Cc4ccccc4)C2[C@H](C)[C@@]2(C)O[C@H]2C3/C=C/C/C=C\CNC1=O` (stereo not given in full), the z-score in assay [1] is -0.999 (inactive); in assay [3] it was 2.36 (inactive); in assay [4], -0.169 (inactive); in assay [5], 0.604 (inactive); in assay [6] it was 0.182 (inactive); in assay [7], -0.093. The z-score in [8] is 0.715 (inactive); in [9], -0.942 (inactive); in assay [10] it was 0.467; in assay [11], -0.405; in assay [12], 0.387; in assay [13], -0.448. Also, the z-score in assay [14] is -0.129; in assay [15], -1.1; in assay [16], -0.121; in [17], 0.782 (inactive); in assay [18] it was 0.514; in assay [19], 0.186. In addition, the z-score in assay [20] is -0.0746 (inactive). Further, the composite z-score in assay [2] was -0.147.
`C=CCN1Cc2ccccc2[C@H]2OC(c3ccc(OCCCO)cc3)=N[C@@]2(CCS(=O)(=O)c2ccccc2)C1=O`: the z-score in assay [1] is -0.028 (inactive); in [3], 30.4 (active); in assay [4] it was 27.2 (active); in assay [5] it was 1.47 (inactive); in [6], 6 (inactive); in [7] it was -0.272. In addition, the z-score is -0.697 (inactive) in [8]; 1.93 (inactive) in assay [9]; 0.119 in [10]; 0.0622 in assay [11]; 0.413 in assay [12]; -0.37 in assay [13]. For the same molecule, the z-score in [14] was -1.56; in assay [15], -0.209; in [16], -0.971; in assay [17] it was -0.509 (inactive); in assay [18] it was -0.798; in assay [19], -0.0644. Also, in [20], the z-score is 0.0687 (inactive). In [2], this molecule showed a composite z-score of 0.607.
